# Assay results from PubChem BioAssay AID686978 (National Center for Advancing Translational Sciences (NCATS), 2013).
# Among all 420,000 compounds or so, about 64,000 (15%) were called active. Another 27% or so got no clear call; they are omitted. The call rests on the fitted dose curve; in most records, active means well fitted inhibition curve with a large enough effect; inconclusive means small, poorly fitted or top-dose-only effect; inactive means flat fitted curve, though single readings scatter. These entries were drawn from the full list. A call without a number means that no potency is given here.
# Assay: qHTS for Inhibitors of human tyrosyl-DNA phosphodiesterase 1 (TDP1): qHTS in cells in absence of CPT; further: nearly all actives have a fitted effect of over 55% in size
# Details: DT40 Tdp1-/- hTDP1 cells, no CPT, ATP luminescence, 48 h; activity change, negative = growth inhibition: at 46.2 µM (top of the series)
# In short: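 Stably hTDP1-transfected Tdp1-null chicken DT40 cells were treated with library compounds minus camptothecin and grown for at least 48 hr at 37 °C, after which cellular ATP was quantified by luminescence.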
# Potency means the concentration at half of the fitted maximal effect.
row,Compound,Potency
1,O=C(c1cc2cc(F)ccc2[nH]1)N1CCN(c2ccc(F)cc2)CC1,inactive
2,CN(CC(=O)NCCc1ccc(S(N)(=O)=O)cc1)CC(=O)Nc1ccc(F)c(F)c1F,inactive
3,Cc1ccc(CNC(=O)C2CCN(S(=O)(=O)c3ccc4nc5c(c(C(=O)O)c4c3)CC(C)CC5)CC2)cc1 (stereo unspecified),inactive
4,COc1cc2nc(C#Cc3nc4cc(OC)c(OC)cc4[nH]3)[nH]c2cc1OC,inactive
5,Cn1c(N2CCOCC2)c(C=O)c2ccccc21,inactive
6,O=C(NC(=S)Nc1ccccc1C(=O)O)c1ccc(-c2ccc(Br)cc2)o1,inactive
7,Cc1ccc(C(=O)Nc2ccccc2-c2ccccc2)cc1S(=O)(=O)Nc1ccccc1,14.6 µM (active)
8,COc1cccc(OC)c1C(=O)Nc1c(C(=O)N2CCN(c3ccccn3)CC2)oc2ccccc12,25.9 µM (active)
9,CCOC(=O)CCC(=O)OCC(=O)NC(C)C1CC2CCC1C2 (stereo unspecified),inactive
10,Nc1c(-c2ccccc2)nnn1Cc1ccccc1,inactive
11,CCOC(=O)C1CCN(C(=O)CN2C(=O)NC(C)(c3ccc4cc(OC)ccc4c3)C2=O)CC1 (stereo unspecified),10.3 µM (active)
12,COc1ccc(-c2n[nH]c3c2CN(C(=O)c2ccc(F)cc2)CC3)cc1,inactive
13,COc1ccc(Cc2nc3ccc(C(=O)NCc4ccccc4C)cc3o2)cc1,8.2 µM (active)
14,Nc1nc2c(ncn2[C@@H]2O[C@H](CNCc3ccc(OCCCN4CCOCC4)cc3)[C@@H](O)[C@H]2O)c(=O)[nH]1,inactive
15,Cc1ccc(NC(=O)CCNC(=O)c2ccc([N+](=O)[O-])cc2)cc1S(=O)(=O)N1CCOCC1,inactive
16,Cc1nc(SCC(=O)N2CCc3ccccc3C2)c2c(C)c(C)sc2n1,16.4 µM (active)
17,CCOC(=O)CSc1nnc(-c2ccc([N+](=O)[O-])cc2)o1,inactive
18,Cc1ccc(-c2nc3ccc(Cl)cn3c2Cc2ccccc2)cc1,20.6 µM (active)
19,COc1ccc(OCc2ccc(-c3nc(C#N)c(N4CCN(c5ccccc5)CC4)o3)o2)cc1,inactive
20,CCCCCN(C(=O)NC(=O)Nc1cccc(C)c1C)S(C)(=O)=O,inactive
21,CC(C)Oc1ccc(CN2CCC(n3nccc3NC(=O)c3cccnc3)CC2)cc1,inactive
22,Cc1cccc(Nc2cc(C)nc(-n3nc(C)cc3C)n2)c1,3.26 µM (active)

row,Compound,Potency
1,CC(Sc1nnc(COc2ccccc2)n1-c1ccccc1)C(=O)O (stereo unspecified),inactive
2,Cc1ccccc1N1CCN(CCCN2C(=O)C3CCCCN3C2=O)CC1 (stereo unspecified),inactive
3,CCNC(=O)N1CCNC(=O)C1CC(=O)Nc1ccc(C(=O)OCC)cc1 (stereo unspecified),inactive
4,O=c1[nH]c2cccnc2n1-c1ccc([N+](=O)[O-])cc1,inactive
5,CCN(CC)c1ccc(C2C(C(N)=O)=C(C)Nc3nc(SCc4ccccc4)nn32)cc1 (stereo unspecified),inactive
6,COc1ccc(NS(=O)(=O)c2ccc(NC(=O)C(C)(C(F)(F)F)C(F)(F)F)cc2)nn1,inactive
7,COc1ccc(C(=O)Nc2ccc(S(=O)(=O)Nc3onc(C)c3C)cc2)cc1OC,inactive
8,COc1ccccc1CNC(=O)Cn1cc2c(n1)CCCC2,inactive
9,COc1cccc(/C=N/NC(=O)C(=O)N2CCCC2)c1,inactive
10,CCOc1c(N2CCCCC2)c(=O)c1=O,inactive
11,COc1ccc2nc(N3CCN(C(=O)c4ccc([N+](=O)[O-])o4)CC3)sc2c1,20.6 µM (active)
12,Oc1ccc2c(c1)OCC1c3cc4c(cc3OC21)OCO4 (stereo unspecified),inactive
13,CCCC(=O)N1CCc2[nH]c3ccccc3c2C1,inactive
14,O=C(Nc1nonc1-c1ccc(Cl)cc1)c1ccco1,inactive
15,COc1ccccc1OCCNC(=O)C(CCSC)NC(=O)COc1ccccc1 (stereo unspecified),inactive
16,O=c1cnc2cnc(Nc3ccccc3)nc2n1Cc1ccc(F)cc1,inactive
17,O=C(CSc1ncnc2c1oc1ccccc12)NC1CCCC1,inactive
18,COc1ccc(/C=C2\N=C3CCCN3C2=O)cc1,inactive
19,Cc1ccc(/C=C2\SC(=S)N(CCC(=O)Nc3ccc(O)cc3)C2=O)cc1,inactive
20,O=C(Nc1nnc(COc2ccccc2)s1)Nc1ccccc1F,inactive
21,Cc1sc2nc(COC(=O)C(NC(=O)c3ccc(Cl)cc3Cl)C(C)C)[nH]c(=O)c2c1C (stereo unspecified),inactive
22,CCc1ccc(Nc2n[n+](-c3ccccc3)c(-c3cccc(Cl)c3Cl)s2)cc1,16.4 µM (active)

row,Compound,Potency
1,COc1ccccc1CN1CCC(CNC(=O)c2cnn(-c3ccccc3Cl)c2C2CCN(C(=O)OC(C)(C)C)CC2)CC1,8.2 µM (active)
2,CCOC(=O)CC1=CC(=O)Nc2ccccc2N1,inactive
3,COc1ccc(S(=O)(=O)N2CCN(C(=S)NCC3CCCO3)CC2)cc1OC (stereo unspecified),inactive
4,Cc1cc(Cl)c(S(=O)(=O)NCc2cccnc2)cc1OCC(N)=O,inactive
5,COC(=O)c1c(-c2cccs2)csc1NC(=O)CSc1ncnc2sc(C)c(C)c12,20.6 µM (active)
6,Cc1occc(=O)c1OCc1ccc(F)cc1,inactive
7,O=C(OCC(=O)N1CCOCC1)c1ccc2ccccc2c1,inactive
8,N#C/C=C1\Sc2ccccc2C(=O)N1CC(=O)N1CCN(S(=O)(=O)c2ccccc2)CC1,inactive
9,O=C(Nc1nc(-c2ccc3c(c2)OCO3)cs1)c1ccncc1,13 µM (active)
10,O/N=C1\CC2(Cc3nonc31)OCCO2,inactive
11,CCOCCCNC(=O)C(NC(=O)c1ccc(=O)[nH]c1)c1ccc(C)cc1 (stereo unspecified),inactive
12,COc1ccc(/C=N/NC(=O)CNC(=O)c2ccc(S(=O)(=O)N3CCCC3)cc2)c(OC)c1,inactive
13,CCOC(=O)c1c(-c2ccc(-c3ccccc3)cc2)csc1NC(=O)CCC(=O)O,inactive
14,O=C(Cc1ccccc1)Nc1ccc(NC(=O)c2cccnc2)cc1,inactive
15,CCN(CC)CCCN=C(N)N,inactive
16,CSc1ccccc1NC(=O)COC(=O)CCCOc1ccc(C)cc1,inactive
17,OC(Cc1ccc2ccccc2n1)c1ccc(Cl)c(Cl)c1 (stereo unspecified),inactive
18,COc1ccc(C(=O)Nc2ccc(N3CCC(C)CC3)cc2)cc1Br,inactive
19,O=C(O)CCC(=O)N(Cc1ccccc1)Cc1ccccc1,inactive
20,CC(Nc1nc(N2CCCC2)nc2ccccc12)c1ccccc1 (stereo unspecified),20.6 µM (active)
21,O=c1ccc2cc(S(=O)(=O)NCCCc3ccccc3)ccc2[nH]1,inactive
22,COc1cc(OC)cc(C(=O)NNC(=O)Cc2cccs2)c1,inactive
